# Values joined by “and” are separate entries in the source; they are usually repeats but may differ in a detail not shown here. Equal entries are not always repeated. Active and inactive are the calls of the source. Rule as the data show it, unless noted: active = parasite load remaining mostly below about 12% (no sharp cut-off); inactive = mostly above about 10%.
# Assays:
# [1] = P. berghei load reduction in hepatocytes – cell-based, HepG2, luciferase luminescence, HepG2 viability, primary screen (AID 624349);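 also: 100% = mean of DMSO negative control wells on the same plate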; details: P. berghei liver stage in HepG2, luciferase luminescence, concentration not given here; parasite load remaining: stronger effect = lower value; viability: measured here: HepG2 viability without parasites
# [2] = Wnt pathway potentiators raising nuclear beta-catenin – imaging, WNT3A-conditioned medium, mouse C2C12, NPC library, primary screen (AID 1117326; in the data active = nuclear beta-catenin stimulation mostly above about 4.2%, no sharp cut-off; inactive = mostly below about 10%); details: stronger effect = higher value
# [3] = stimulators of insulin release from INS-1E, primary screen, cell-based, 5 mM glucose, NPC library (AID 1117329;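 active = compound raises insulin release from rat beta cells at 5 mM glucose, no numeric limit stated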); details: rat INS-1E insulin secretion, at 10 µM, stronger effect = higher value
# [4] = growth inhibition of GSK3B-pretreated HCT116 cells – cell-based, CellTiter-Glo, 0.2 to 20 µM (AID 1117336;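 active = compounds lowering colon cancer cell viability after pretreatment blocking the GSK3B kinase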); details: HCT116 viability after GSK3B inhibitor, at 20 µM, stronger effect = higher value
# [5] = inhibition of endothelial tube formation, primary screen, imaging, VEGF stimulated, CD31 staining, tube area, NPC library (AID 1117340;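 active = compound that reduces growth-factor-driven endothelial tube area in a mixed cell culture, no cutoff stated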); details: VEGF-stimulated ADSC/ECFC co-culture, at 10 µM, stronger effect = higher value
# [6] = GLP1 release stimulators, primary, NCI-H716, NPC library (AID 1117341;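 active = compound raises GLP1 secretion from the human gut endocrine cells, with no numeric limit stated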); details: NCI-H716 cells, at 10 µM, stronger effect = higher value
# [7] = HCT116 colon cancer cell growth inhibition, primary screen, CellTiter-Glo luminescence, NPC library (AID 1117342;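 active = compounds that lower survival of HCT116 colon cancer cells in the luminescence readout, no numeric limit stated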); details: at 20 µM (top of the series)
# [8] = reduced SW480 viability measured with CellTiter-Glo, NPC library, primary (AID 1117343;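 active = compounds that lower viability of the colon cancer cells in the luminescence readout, with no numeric limit stated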); details: CellTiter-Glo luminescence; at 20 µM (top of the series)
# [9] = NPC library primary testing for decreased DLD-1 cell viability via CellTiter-Glo (AID 1117346;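 active = compounds that lower survival of DLD-1 colon cancer cells in the luminescence readout, no cutoff given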); details: DLD-1 viability, CellTiter-Glo luminescence; at 20 µM (top of the series)
# [10] = molecular target: 6-phosphogluconate dehydrogenase, decarboxylating (Homo sapiens) (UniProt P52209); assay: inhibition of human phosphogluconate dehydrogenase – biochemical, recombinant enzyme, NADPH absorbance, primary screen (AID 1159550;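 active = at least 20% inhibition of 6-phosphogluconate dehydrogenase activity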); details: recombinant 6PGD, NADPH absorbance 341 nm; at 10 µM; stronger effect = higher value
# Chain of 6-phosphogluconate dehydrogenase, decarboxylating (Homo sapiens) (P52209 whole entry, looked up): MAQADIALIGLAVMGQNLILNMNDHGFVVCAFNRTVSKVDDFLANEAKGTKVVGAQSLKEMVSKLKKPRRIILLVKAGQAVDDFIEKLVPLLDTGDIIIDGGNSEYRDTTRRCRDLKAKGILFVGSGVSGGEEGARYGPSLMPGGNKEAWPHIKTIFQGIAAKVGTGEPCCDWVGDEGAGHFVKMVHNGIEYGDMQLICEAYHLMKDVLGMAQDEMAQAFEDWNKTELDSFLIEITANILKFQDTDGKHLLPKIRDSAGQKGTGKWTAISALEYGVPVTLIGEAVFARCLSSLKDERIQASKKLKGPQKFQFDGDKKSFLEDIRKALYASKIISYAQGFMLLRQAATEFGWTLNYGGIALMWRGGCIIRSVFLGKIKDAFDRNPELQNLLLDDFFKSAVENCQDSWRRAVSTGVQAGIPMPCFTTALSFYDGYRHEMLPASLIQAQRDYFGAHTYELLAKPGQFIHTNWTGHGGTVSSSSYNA
# [11] = EMT-state selective cytotoxicity in co-culture – imaging, PC-3E GFP, TEM4-18 mCherry, primary screen (AID 1345086;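 active = compounds killing one labelled cell type while sparing the other, by normalised counts and ratio limits, not self-fluorescent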;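 as to all read-outs here: cells exposed to compound for 72 h before imaging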;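 as to red/green cell ratio (normalised): normalised mesenchymal count divided by normalised epithelial count so high means epithelial killing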); details: PC-3E GFP / TEM4-18 mCherry co-culture, imaging cell counts, at 1 µM; for red/green cell ratio (normalised): actives lie on both sides
# [12] = test system: Aerobactin synthetase IucA (Klebsiella pneumoniae hvKP1); assay: IucA enzyme inhibition, primary screen, biochemical, Spectrum library (AID 1346200; call rule not given here;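 also: 100% = wells without compound and 0% = wells lacking enzyme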); details: malachite green pyrophosphate, A620, at 8 µM, stronger effect = lower value
# [13] = viability loss with induced miR-34 in A549 – imaging, A549 dox-inducible miR-34, nuclei and caspase counts, primary screen (AID 1347080;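 active = compounds whose cell count with miR-34 switched on is under 0.7 times the count with it off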); details: A549 miR-34 inducible, Hoechst nuclei count, 48 h
# [14] = molecular target: Mitogen-activated protein kinase 7 (Homo sapiens) (UniProt Q13164); assay: Gal4-ERK5 driven luciferase induction – cell-based, HTS, primary screen (AID 1508626;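 active = luciferase signal above three times the same-plate solvent-only control wells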;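 also: luciferase driven by Gal4-ERK5 fusion binding five Gal4 sites before minimal TATA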); details: HeLa Gal4-ERK5 transactivation, 18 h, at 5 µM, stronger effect = higher value
# Chain of Mitogen-activated protein kinase 7 (Homo sapiens) (Q13164 whole entry, looked up, the tested form may be a part): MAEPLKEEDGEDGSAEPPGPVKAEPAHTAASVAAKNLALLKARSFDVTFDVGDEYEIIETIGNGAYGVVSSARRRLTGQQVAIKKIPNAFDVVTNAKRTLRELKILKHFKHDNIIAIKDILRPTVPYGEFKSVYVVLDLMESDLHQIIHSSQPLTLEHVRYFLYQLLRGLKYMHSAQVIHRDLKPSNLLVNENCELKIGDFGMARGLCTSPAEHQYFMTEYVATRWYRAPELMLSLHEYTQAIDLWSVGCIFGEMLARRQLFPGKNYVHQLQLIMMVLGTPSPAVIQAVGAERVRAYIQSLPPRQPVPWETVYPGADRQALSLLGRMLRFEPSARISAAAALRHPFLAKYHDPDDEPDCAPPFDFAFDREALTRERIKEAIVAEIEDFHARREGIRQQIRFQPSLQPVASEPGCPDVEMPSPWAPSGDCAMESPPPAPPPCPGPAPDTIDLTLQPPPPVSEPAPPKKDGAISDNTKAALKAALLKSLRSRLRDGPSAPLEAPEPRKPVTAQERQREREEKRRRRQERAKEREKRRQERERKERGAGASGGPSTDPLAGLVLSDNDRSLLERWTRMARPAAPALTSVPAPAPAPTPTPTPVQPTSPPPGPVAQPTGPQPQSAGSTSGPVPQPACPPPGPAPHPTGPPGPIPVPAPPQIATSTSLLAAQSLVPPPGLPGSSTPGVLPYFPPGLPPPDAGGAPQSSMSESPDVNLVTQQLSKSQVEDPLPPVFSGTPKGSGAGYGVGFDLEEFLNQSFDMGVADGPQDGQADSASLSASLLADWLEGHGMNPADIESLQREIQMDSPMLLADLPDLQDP
# [15] = molecular target: NAD(+) hydrolase SARM1 (Homo sapiens) (UniProt Q6SZW1); assay: blocking NAD cleavage by SARM1 SAM-TIR – cell lysate, NAD-Glo luminescence (AID 1508614;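 active = compound whose remaining NAD level is above about 45 nM, limit read from the data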;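 also: higher remaining NAD means stronger inhibition of SARM1 NADase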); details: SAM-TIR HEK293T lysate NADase, at 1 µM, stronger effect = higher value
# Chain of NAD(+) hydrolase SARM1 (Homo sapiens) (Q6SZW1 whole entry, looked up): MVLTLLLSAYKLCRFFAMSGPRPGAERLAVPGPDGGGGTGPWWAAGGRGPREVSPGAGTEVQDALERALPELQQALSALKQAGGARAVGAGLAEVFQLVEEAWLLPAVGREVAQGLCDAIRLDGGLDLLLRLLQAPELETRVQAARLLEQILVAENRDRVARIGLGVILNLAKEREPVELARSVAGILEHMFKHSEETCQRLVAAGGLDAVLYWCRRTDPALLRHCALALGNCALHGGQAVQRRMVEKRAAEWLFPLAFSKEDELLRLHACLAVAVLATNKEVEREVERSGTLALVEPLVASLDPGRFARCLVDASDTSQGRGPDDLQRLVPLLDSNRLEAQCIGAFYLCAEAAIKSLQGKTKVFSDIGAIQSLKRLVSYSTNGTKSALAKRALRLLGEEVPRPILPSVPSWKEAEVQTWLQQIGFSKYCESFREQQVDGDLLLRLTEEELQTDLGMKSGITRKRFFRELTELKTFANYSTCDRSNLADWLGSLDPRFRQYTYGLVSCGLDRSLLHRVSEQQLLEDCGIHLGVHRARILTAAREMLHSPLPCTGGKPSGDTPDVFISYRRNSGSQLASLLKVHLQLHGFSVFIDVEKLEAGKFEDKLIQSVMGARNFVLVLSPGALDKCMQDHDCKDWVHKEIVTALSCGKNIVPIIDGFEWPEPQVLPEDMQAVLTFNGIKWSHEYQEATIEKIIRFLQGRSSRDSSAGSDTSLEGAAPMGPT
# [16] = measured here: epithelial PC-3E GFP cell survival
# [17] = measured here: mesenchymal TEM4-18 mCherry cell survival
# [18] = measured here: relative caspase fold change +Dox/-Dox
# [19] = measured here: total cells with miR-34 induction, stronger effect = lower value
# [20] = measured here: total cells without miR-34 induction
smiles,measurement,setting,value
CC1=C2[C@H]3OC(=O)[C@@H](C)[C@@H]3CC[C@@]2(C)C=CC1=O,parasite load remaining,[1],92.1% (inactive)
same,viability,[1],72.5%
same,nuclear beta-catenin stimulation,[2]; at 10 µM,0.7% (inactive)
same,nuclear beta-catenin stimulation,"[2]; stimulation, at 2 µM",1%
same,insulin secretion stimulation,[3],0% (inactive)
same,viability decrease,[4],1.65% (inactive)
same,tube area decrease,[5],15.6% (inactive)
same,GLP1 secretion stimulation,[6],-0.6% (inactive)
same,inhibition of viability,[7],1.8% (inactive)
same,viability decrease (inhibition),[8],14.6% (inactive)
same,viability decrease (inhibition),[9],3.8% (inactive)
same,inhibition,[10],10.8% (inactive)
same,red/green cell ratio (normalised),[11],0.97 (inactive)
same,normalised cell number,[11]; [16],1.11
same,normalised cell number,[11]; [17],1.07
same,activity remaining,[12],93.8% (inactive)
same,fold change,[13]; stronger effect = lower value,0.915 (inactive)
same,fold change,[13]; [18],0.797
same,cell count,[13]; [19],8180
same,cell count,[13]; [20],8940
same,luciferase signal,[14],44 AU (inactive)
Cc1ccc(N=CN(C)C=Nc2ccc(C)cc2C)c(C)c1,parasite load remaining,[1],103% (inactive) and 56.6% (inactive)
same,viability,[1],84.4% and 95.1%
same,nuclear beta-catenin stimulation,[2]; at 10 µM,0.6% (inactive)
same,nuclear beta-catenin stimulation,"[2]; stimulation, at 2 µM",2.7%
same,insulin secretion stimulation,[3],1.3% (inactive)
same,viability decrease,[4],15.1% (inactive)
same,tube area decrease,[5],-4.8% (inactive)
same,GLP1 secretion stimulation,[6],-3.1% (inactive)
same,inhibition of viability,[7],2.47% (inactive)
same,viability decrease (inhibition),[8],-61.8% (inactive)
same,viability decrease (inhibition),[9],-5.9% (inactive)
same,inhibition,[10],17.7% (inactive)
same,red/green cell ratio (normalised),[11],1.11 (inactive)
same,normalised cell number,[11]; [16],1.13
same,normalised cell number,[11]; [17],1.26
same,activity remaining,[12],119% (inactive)
same,fold change,[13]; stronger effect = lower value,0.87 (inactive)
same,fold change,[13]; [18],1.15
same,cell count,[13]; [19],11000
same,cell count,[13]; [20],12600
same,remaining NAD,[15],10 nM (inactive)
same,luciferase signal,[14],32 AU (inactive)
